# Only some compounds are listed: those with a hit (about 0.27% of all), similar ones and a draw of the others.
# Tb PFK inh = qHTS Assay to Find Inhibitors of T. brucei phosphofructokinase. ATP-dependent 6-phosphofructokinase (Trypanosoma brucei brucei), O15648. Potency, µM (highest dose often 57.5 µM), usual class: inhibitors. 330,000 tested, 0.17% active. T. brucei PFK, ADP-Glo luminescence; also: nearly all actives have a fitted effect of over 60% in size
#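 In TEA buffer at pH 8.0 with 5 mM MgCl2, enzyme (1.25 nM) converted F6P (0.5 mM) and ATP (0.1 mM) for 45 min at room temperature. ADP product was read by luciferase luminescence.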
# Chronic BCR inh = qHTS Assay to Find Inhibitors of Chronic Active B-Cell Receptor Signaling. ABC-DLBCL IkBa-CBG/CBR reporter, luminescence ratio, 4 h. Potency, µM (top dose mostly 46.1 µM), most hits filed as inhibitors. 340,000 tested, 0.05% active; active = well fitted inhibition curve with a large enough effect in the signal ratio, with a control signal flat, not every such curve was filed as active; inconclusive = small, poorly fitted or top-dose-only effect, or effect the other way, or a change in a side signal; the % refers to the signal ratio
#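 Concentration-response series (up to 46 uM) were applied to TMD8 dual-reporter cells for 4 h at 37C with doxycycline. Green/red ratio, after filter-overlap correction, defined %Activity; red signal alone was normalised to basal cells and zero luminescence.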
# B2AR arrestin = qHTS assay of beta-arrestin-biased ligands of beta2-adrenergic receptor; AID 492947, 2010; beta-arrestin recruitment to beta2AR, cell-based reporter; 330,000 tested, 0.02% active; Potency, µM (highest dose often 46.1 µM), usual class: activators; Beta-2 adrenergic receptor (Homo sapiens), P07550; also: nearly all actives have a fitted effect of over 65% in size
# Target sequence (P07550 whole entry, looked up): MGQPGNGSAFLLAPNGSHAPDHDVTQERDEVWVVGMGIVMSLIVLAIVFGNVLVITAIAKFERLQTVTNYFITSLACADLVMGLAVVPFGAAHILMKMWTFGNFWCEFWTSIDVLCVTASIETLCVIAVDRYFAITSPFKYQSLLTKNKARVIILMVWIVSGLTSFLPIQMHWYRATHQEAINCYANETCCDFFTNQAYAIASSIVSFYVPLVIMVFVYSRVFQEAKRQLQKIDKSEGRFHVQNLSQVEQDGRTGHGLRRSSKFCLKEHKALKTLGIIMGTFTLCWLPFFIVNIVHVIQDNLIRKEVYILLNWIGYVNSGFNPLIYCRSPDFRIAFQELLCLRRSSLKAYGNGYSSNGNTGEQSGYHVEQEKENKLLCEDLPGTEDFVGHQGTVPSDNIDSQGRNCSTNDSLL
# MBNL1-CUG inh = qHTS Assay for Inhibitors of MBNL1-poly(CUG) RNA binding; Potency, µM (doses to about 57.5 µM), usual class: inhibitors; TR-FRET MBNL1-His/biotin-(CUG)12 binding, 665/545 ratio; 280,000 tested, 0.036% active; Muscleblind-like protein 1 (Homo sapiens), Q9NR56; active = well fitted inhibition curve with a large enough effect in the signal ratio, with a control signal flat, not every such curve was filed as active; inconclusive = small, poorly fitted or top-dose-only effect, or effect the other way, or a change in a side signal; inactive = no such curve, though single readings can be large or run the other way; the % refers to the signal ratio
#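 TR-FRET readout: Ex 340 nm, 665/545 nm emission ratio, normalized to buffer-only (basal) and MBNL1-(CUG)12 controls. Complex of MBNL1-His with Biotin-(CUG)12, compounds 92 nM–58 uM, incubated 60 min at room temperature.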
# MBNL1 TRFRET = qHTS Assay for Inhibitors of MBNL1-poly(CUG) RNA binding: Initial hit validation from the primary screen; shares compounds with MBNL1-CUG inh; TR-FRET MBNL1-His / biotin-(CUG)12 binding, 60 min; Potency, µM (series often up to 57.6 µM), hits mostly inhibitors; 140 tested, 50% active; AID 493199, 2011
# MBNL1 AlphaScrn = qHTS Assay for Inhibitors of MBNL1-poly(CUG) RNA binding: Initial hit validation in AlphaScreen assay for MBNL1-(CUG)12 binding | shares compounds with MBNL1-CUG inh | AlphaScreen MBNL1-His / biotin-(CUG)12 binding | Potency, µM (titrated, usually from 57.7 µM), actives largely listed as inhibitors | 140 tested, 30% active
# Menin-MLL HTRF = qHTS Assay for Inhibitors of MBNL1-poly(CUG) RNA binding: Counterscreen HTRF assay; AID 651843, 2012; His-Menin/biotin-MLL peptide TR-FRET counterscreen; Potency, µM (series often up to 57.6 µM), most hits filed as inhibitors; shares compounds with MBNL1-CUG inh; 120 tested, 20% active
# A number is an active result; - = inactive; ? = inconclusive; . = not tested or not shown. Unless noted, calls follow the shape of the dose curve; as a rule, active = well fitted curve in the direction sought with a large enough effect; inconclusive = small, poorly fitted or top-dose-only effect, or another doubt; inactive = no such curve, though single readings can be large; an effect the other way counts as inactive or inconclusive.
SMILES,Tb PFK inh,Chronic BCR inh,B2AR arrestin,MBNL1-CUG inh,MBNL1 TRFRET,MBNL1 AlphaScrn,Menin-MLL HTRF
COc1ccc(-c2nc(SCC(=O)Nc3cc(C)on3)n[nH]2)cc1,-,-,-,39.8µM,16.3µM,-,?
Cc1ccc(S(=O)(=O)Oc2ccccc2/C=N/NC(N)=S)cc1,-,?,-,-,.,.,.
COc1cccc(C2C(=O)N(C3CCCCC3)CC(=O)N2CCc2ccc(OC)c(OC)c2)c1 (stereo not given),.,-,.,.,.,.,.
O=C(Nc1cc(C(=O)Nc2ccccc2C(=O)O)cc(C(=O)Nc2ccccc2C(=O)O)c1)c1ccccc1,-,-,-,?,.,.,.
COC(=O)c1cccc(NC(=O)c2ccc[n+]([O-])c2)c1,-,-,-,39.8µM,-,?,-
CN(CC(=O)Nc1sccc1C#N)C1CCCCC1,-,-,-,28.2µM,-,-,-
CCOC(=O)[C@@H]1[C@H]2COc3ccc(Br)cc3[C@@H]2N2C(=O)N(c3cccc(Cl)c3)C(=O)[C@@]12C,-,-,-,.,.,.,.
Cc1ccc(N2CC(C(=O)Nc3ccccc3C(=O)NC3CCCCC3)CC2=O)cc1 (stereo not given),-,-,-,-,.,.,.
CSc1ccccc1NC(=O)CSc1nnc(CNC(=O)c2ccccc2F)n1C,-,-,-,-,.,.,.
COCCNC(=O)C(c1cccs1)N(C(=O)Cn1nnc2ccccc21)c1ccc(OC)cc1 (stereo not given),-,-,-,28.2µM,-,-,-
Cc1cc(N2CCN(C)CC2)nc2ccc(NC(=S)NCCN3CCc4ccccc4C3)cc12,-,-,-,25.1µM,-,-,-
O=C(O)C1Nc2c(O)cccc2C2C=CCC12 (stereo not given),?,-,-,.,10.3µM,2.06µM,-
COc1ccccc1CNC(=O)CCC1N=C2c3ccccc3N=C(SCC(=O)Nc3ccc(N(C)C)cc3)N2C1=O (stereo not given),.,-,.,.,.,.,.
O=C(NC1CCCCC1)c1ccccc1NC(=O)C1CC(=O)N(c2ccc(Cl)cc2)C1 (stereo not given),-,-,-,15.8µM,-,?,-
Cc1c(C(=O)Nc2cccc(Cl)c2)oc2ccc(S(=O)(=O)N(C)C3CCCCC3)cc12,.,-,.,.,.,.,.
COc1ccc(NC(=O)CN(C)S(=O)(=O)c2ccc3nc(C)sc3c2)cc1,.,-,.,.,.,.,.
Nc1ccc2c(c1)C(=O)C(=O)c1ccccc1-2,-,?,-,?,?,6.51µM,-
CC(=O)Nc1ccc(NC(=O)c2cc(-c3cc(C)c(C)cc3O)n[nH]2)cc1,-,?,-,10µM,?,41.1µM,-
O=C(Nc1cc(C(=O)Nc2ccc(S(=O)(=O)O)cc2S(=O)(=O)O)cc(C(=O)Nc2ccc(S(=O)(=O)O)cc2S(=O)(=O)O)c1)Nc1cc(C(=O)Nc2ccc(S(=O)(=O)O)cc2S(=O)(=O)O)cc(C(=O)Nc2ccc(S(=O)(=O)O)cc2S(=O)(=O)O)c1,.,.,.,.,20µM,28.2µM,.
O=C(O)CCCCC1SCC2NC(=O)NC21 (stereo not given),-,?,-,0.1µM,0.0411µM,0.0041µM,0.0146µM
Cc1ccc(NC(=O)CSc2nnnn2C2CC2)cc1S(=O)(=O)N1CCOCC1,-,-,-,.,.,.,.
Cc1cc(N2CCN(C)CC2)nc2ccc(NC(=S)NCCCN3CCc4ccccc4C3)cc12,-,-,-,?,.,.,.
Cn1nccc1NC(=O)Nc1cccc(Cl)c1,-,-,-,31.6µM,?,?,32.6µM
CC(=O)Nc1nc(-c2ccc(Cl)cc2)nc(C)c1C(C)=O,?,-,-,25.1µM,?,?,?
CCCCCC1NC(=O)NC1CCCCCC(=O)O (stereo not given),-,-,-,-,.,.,.
SMILES,Tb PFK inh,Chronic BCR inh,B2AR arrestin,MBNL1-CUG inh,MBNL1 TRFRET,MBNL1 AlphaScrn,Menin-MLL HTRF
Cc1cc(O)c(-c2cc(C(=O)Nc3cccnc3)[nH]n2)cc1C,-,?,-,.,.,.,.
O=C(NC1CCCCC1)c1ccccc1NC(=O)C1CC(=O)N(c2ccccc2)C1 (stereo not given),-,-,-,39.8µM,-,-,-
OC(COc1ccccc1CNCc1cccnc1)CN1CCc2ccccc2C1 (stereo not given),-,-,-,12.6µM,16.3µM,?,?
Cc1ccc(/C=c2/sc3n(c2=O)CCCN=3)o1,-,-,-,-,?,-,-
COCCNC(=O)C(c1cccs1)N(C(=O)Cn1nnc2ccccc21)c1cccc(C)c1 (stereo not given),-,-,-,-,.,.,.
Cc1ccc(S(=O)(=O)Oc2ccccc2/C=N/N=C(N)N)cc1,-,?,-,17.8µM,16.3µM,-,?
COC(=O)c1cccc(NC(=O)c2ccccc2)c1,-,?,-,-,.,.,.
O=C(OCC1OC(OC(=O)c2cc(O)c(O)c(OC(=O)c3cc(O)c(O)c(O)c3)c2)[C@@H](OC(=O)c2cc(O)c(O)c(OC(=O)c3cc(O)c(O)c(O)c3)c2)C(OC(=O)c2cc(O)c(O)c(OC(=O)c3cc(O)c(O)c(O)c3)c2)C1OC(=O)c1cc(O)c(O)c(OC(=O)c2cc(O)c(O)c(O)c2)c1)c1cc(O)c(O)c(OC(=O)c2cc(O)c(O)c(O)c2)c1 (stereo not given in full),.,.,.,.,0.41µM,0.0291µM,.
CC1(C)CCC2=C(O1)c1ccccc1C(=O)C2=O,.,.,.,?,?,20µM,.
O=C(Nc1ccc(F)cc1F)c1cc2nc(-c3ccco3)cc(C(F)(F)Cl)n2n1,.,-,.,.,.,.,.
Cc1ccccc1NS(=O)(=O)c1ccc2[nH]cc(C(=O)NC(C)c3ccccc3)c(=O)c2c1 (stereo not given),.,-,.,.,.,.,.
CC(=O)CSc1nc(N)c(C#N)c(-c2cccs2)c1C#N,-,?,-,-,.,.,.
O.O.O.O.O.O.O.O=S(=O)([O-])[O-].[Co+2],.,.,.,.,3.26µM,2.59µM,?
N#Cc1c(N)nc(SCC(=O)NCCc2ccccc2)c(C#N)c1-c1cccs1,-,-,-,-,?,-,-

# Screening results: PubChem, National Center for Advancing Translational Sciences (NCATS)
